12-hLO inh: inhibitors of human 12-lipoxygenase (ALOX12) | P18054 | purified 12-hLO, xylenol orange hydroperoxide absorbance | Potency, µM (titrated, usually from 57.1 µM), for inactives: top-dose activity change, negative = inhibition, hits mostly inhibitors | 0.12% of 150,000 active; also: potency is read from the fitted curve at half-maximal effect; nearly all actives have a fitted effect of over 55% in size
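150 nM 12hLO, 25 mM Hepes pH 7.0 + 0.01% Triton X-100; cpd preinc 15 min RT; 40 uM arachidonic acid, 30 min RT; Fe-XO 30 min; A573/A405 ratio as read-out.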
HPGD inh: inhibitors of human 15-hydroxyprostaglandin dehydrogenase (HPGD). Potency, µM, without a hit: at the highest dose activity change, negative = inhibition, most hits filed as inhibitors. 4.3% of 150,000 active. purified HPGD, NADH fluorescence kinetic, PGE2 substrate. P15428; active = well fitted inhibition curve with a large enough effect, not every such curve was filed as active; inconclusive = small, poorly fitted or top-dose-only effect, or another doubt; inactive = no such curve, though single readings can be large or run the other way; also: potency is read from the fitted curve at half-maximal effect
Target sequence (P15428 whole entry, looked up): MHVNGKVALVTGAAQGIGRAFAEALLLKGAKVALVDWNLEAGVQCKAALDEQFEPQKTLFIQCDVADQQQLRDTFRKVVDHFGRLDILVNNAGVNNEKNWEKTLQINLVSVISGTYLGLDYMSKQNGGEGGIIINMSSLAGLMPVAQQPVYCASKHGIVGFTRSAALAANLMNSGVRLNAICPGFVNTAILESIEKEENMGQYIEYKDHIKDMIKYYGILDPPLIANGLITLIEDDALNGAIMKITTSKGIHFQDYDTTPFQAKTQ
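20 nM HPGD preincubated 15 min at room temperature with compound in 50 mM Tris-HCl pH 8, 0.01% Tween 20. Started with 1 mM NAD+ and 30 uM prostaglandin E2; NADH fluorescence (360/450 nm) read 5 times over 30-s intervals, last minus first.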
ALDH1A1 block: blocks purified human ALDH1A1 activity; P00352; Purified ALDH1A1, NADH fluorescence, propionaldehyde substrate; Potency, µM (doses to about 75.3 µM), inactives show at the highest dose activity, negative = inhibition, actives largely listed as inhibitors; 7.3% of 220,000 active; AID 1030; active = well fitted inhibition curve with a large enough effect, not every such curve was filed as active; inconclusive = small, poorly fitted or top-dose-only effect, or another doubt; inactive = no such curve, though single readings can be large or run the other way;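 also: potency is read from the fitted curve at half-maximal effect; plate controls were no enzyme wells and a reference inhibitor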
PNC inhibitor: blocks assembly of the perinucleolar compartment | AID 2417 | 3.1% of 140,000 active | activity change (PNC), negative = inhibition, % at 10 µM | PC3M PTB-GFP, PNC prevalence imaging, 16 h; hits give low values;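 active = readout at or below -70, meaning at least 70% loss of cells showing the perinucleolar compartment, a nuclear body marking cancer cells; inconclusive = readout between -30 and a set limit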;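 also: plate controls were DMSO wells for no effect and camptothecin positive control wells for full effect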
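PC3M cells stably expressing PTB-GFP, 750–1000 cells/well, treated 16 h at 37 °C with compound (23 nl of library stock), in duplicate. After paraformaldehyde fixation and Hoechst stain, imaged at 20x; PNC prevalence scored by image analysis.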
IMPase Li cell: IMPase inhibition in cells with lithium potentiation; 0.35% of 210,000 active; AID 1457; Potency, µM (highest dose often 59.4 µM), inactives show top-dose activity, negative = IMPase inhibition, actives largely listed as inhibitors; CHO-M1 cells, IP1 TR-FRET (IP-One), carbachol + lithium;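 also: IP1 builds up when IMPase is blocked and the TR-FRET signal falls; potency is read from the fitted curve at half-maximal effect; plate controls were basal vehicle for no effect and high inhibitor control for full effect; nearly all actives have a fitted effect of over 50% in size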
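CHO cells stably expressing M1 receptor (2000/well, cultured 16–30 h) treated 30 min at 37C with compound plus low lithium. Cytosolic IP1 by TR-FRET (665/620 ratio and 620 channel) after 10 min lysis; AC50 by Hill fit.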
IMPase cell inh: cell-permeable inhibitors of inositol monophosphatase (IMPase). CHO-M1 cells, IP1 accumulation, HTRF TR-FRET ratio. 120,000 tested, under 10 active. inhibition (IP1 accumulation), % at 46.1 µM; active = well fitted curve in the direction sought with a large enough effect in the signal ratio, not every such curve was filed as active; inconclusive = small, poorly fitted or top-dose-only effect, or a change in a side signal; inactive = no such curve, though single readings can be large or run the other way; the % refers to the signal ratio;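 also: cells stimulated with carbachol in lithium chloride buffer; plate controls were DMSO basal wells for no effect and reference inhibitor wells for full effect; higher means more IMPase inhibition seen as more IP1 and lower FRET ratio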
Target sequence (P97697 whole entry, looked up): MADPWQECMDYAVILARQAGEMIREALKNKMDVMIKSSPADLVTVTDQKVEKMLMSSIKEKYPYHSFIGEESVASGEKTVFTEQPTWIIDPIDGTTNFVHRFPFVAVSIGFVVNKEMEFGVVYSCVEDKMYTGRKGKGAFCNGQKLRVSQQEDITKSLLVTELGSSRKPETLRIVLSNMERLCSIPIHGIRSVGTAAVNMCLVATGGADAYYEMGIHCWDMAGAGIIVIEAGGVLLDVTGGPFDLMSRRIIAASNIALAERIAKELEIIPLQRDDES
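In this qHTS, compounds (final up to 46 uM) act on CHO-M1 cells that are then activated through the M1 receptor with carbachol, in pH 7.4 buffer containing 50 mM LiCl, for 30 min. IP1 accumulation is quantified by the IP-One immunoassay.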
An asterisk follows results filed as active; ? = inconclusive; / = no result shown; [ ] = another dose, or the depositor's remark. Compounds with a hit are over-represented: about 11% of the library has one in this group of screens. Unless noted, calls follow the shape of the dose curve; as a rule, active = well fitted curve in the direction sought with a large enough effect; inconclusive = small, poorly fitted or top-dose-only effect, or another doubt; inactive = no such curve, though single readings can be large; an effect the other way counts as inactive or inconclusive. Unless noted, % is scaled to controls: 0 for no effect and ±100 for the full control effect.

SMILES	12-hLO inh	HPGD inh	ALDH1A1 block	PNC inhibitor	IMPase Li cell	IMPase cell inh
S=c1[nH]nc(CSc2nc3ccccc3s2)o1	-3%	-26%	18µM*	23	-6%[38.3 µM]	5
CNC(=O)/C(C#N)=C/c1ccc(-c2ccc(OC)cc2[N+](=O)[O-])o1	-4%	7.1µM*	0%	15	40%[38.3 µM]	-1[1.84 µM]
COc1ccc(-c2nc3cnc(N4CCN(C)CC4)nc3n(C)c2=O)cc1	/	/	?	/	10%	/
COc1cccc2c1C(=O)CC(c1ccccc1)O2 (stereo not given)	-4%	?	?	/	7%	1
O=C(N/N=C1\C(=O)c2cccc3cccc1c23)c1ccc(O)cc1	/	/	10µM*	/	29%	/
CCCN1CCC(NC(=S)Nc2ccc([N+](=O)[O-])cc2)CC1	/	/	3%	/	12%	/
COC(=O)c1sc(NC(=O)CSc2nnnn2-c2cccc(OC)c2)nc1C	-1%	-15%	-2%	31	9%	-2
O=C(NCc1ccc(F)cc1)c1ccc(CS(=O)(=O)Cc2ccc(F)cc2)o1	-8%	-1%	0%	17	-29%[38.3 µM]	?
O=C(CCSCCC(=O)NCc1cccs1)NCc1cccs1	3%	-4%	-13%	?	1%[38.3 µM]	2
COC(=O)c1ccc(C)c(-n2c(C)cc(C=O)c2C)c1	-2%	-21%	1.8µM*	-24	1%	/
CSc1nc(N)nc(SCC(=O)C(C)(C)C)c1C#N	-3%	13µM*	?	17	6%[38.3 µM]	3
CCNc1nc2ccccc2[nH]1	2%	-10%	5%	-109*	17%[38.3 µM]	4
CCOc1ccccc1OCCCC(=O)Nc1sccc1C(N)=O	4%	?	-14%	?	-2%	-2
c1ccc2[nH]c(SN3CCOCC3)nc2c1	8%	11µM*	0.79µM*	6	-3%	18
CC(C)NC(=O)CSc1nc2ccccc2n1-c1ccccc1	-5%	-9%	?	9	7%	3
CCOC(=O)CNC(=O)O[C@@H]1C(=O)c2cc(OC)ccc2O[C@H]1c1ccc(OC)c(Br)c1	/	-7%	2%	/	4%	/
Cc1ccc(NC(=O)CSc2nnc(CN3CCOCC3)n2-c2ccccc2)cc1	3%	-6%	3.2µM*	?	1%	?
Cn1c(=O)c2c(ncn2CCCc2ccccc2)n(C)c1=O	-2%	3%	-8%	-89*	2%[38.3 µM]	5
CC1=NOC(=O)/C1=C\c1ccc(-c2ccccc2Br)o1	/	/	18µM*	/	7.1µM*	/
O=C(CN1CCN(Cc2ccccc2)CC1)N1CCCc2c1c(=O)oc1ccc(O)cc21	2%	-7%	4%	15	8%[38.3 µM]	14
CCCCC(=O)NC(=S)Nc1c(C)cc(Br)cc1C	-17%	?	11µM*	33	8%	/
O=Cc1[nH]c2ccccc2c1N(C(=O)CCl)c1ccc([N+](=O)[O-])cc1	/	/	7.9µM*	/	/	/
Cc1ccc(-c2nnc(Nc3ccc(S(N)(=O)=O)cc3)c3ccccc23)cc1S(=O)(=O)N1CCOCC1	/	/	/	/	/	-9
O=C(Nc1nonc1NC(=O)c1cccs1)c1cccs1	/	/	0%	/	0%	/
S=C(Nc1ccc(N2CCOCC2)cc1)Nc1ccc2nc(-c3ccco3)c(-c3ccco3)nc2c1	-14%	?	7.1µM*	-21	18%[38.3 µM]	-7
COc1ccc(Cl)cc1NC(=O)COC(=O)/C=C/c1c(C)nn(C2CCS(=O)(=O)C2)c1Cl (stereo not given)	-4%	/	25µM*	1	/	-15
COc1ccc(N2C(=O)CC(Nc3ccc(N4CCOCC4)cc3)C2=O)c(OC)c1 (stereo not given)	-29%	-1%	?	-88*	35%[38.3 µM]	3
Cc1ccc(/C(N)=N/OC(=O)c2ccc(C)cc2Cl)cc1	2%	?	-1%	2	3%	/
CN1CC[C@H](CN2c3ccccc3Sc3ccccc32)C1	4%[11.4 µM]	-6%	6%[13.5 µM]	/	39%	/
COc1ccc(-c2c3c(=O)n(C)c(=O)n(C)c3c3c(-c4ccc(C)cc4)nc4ccccc4n23)cc1	/	/	/	/	/	-2

Compound activity from PubChem.
